Values joined by “and” are separate entries in the source; they are usually repeats but may differ in a detail not shown here. Equal values may be shown once. Among all 5,500 compounds or so, about 2,000 (36%) were called active. Another 18% or so got no clear call; they are omitted. No stated cut-off is given here; in the data, active means normalized growth mostly below about 0.91 (no sharp cut-off); inconclusive means no clear call, values can overlap the other calls; inactive means mostly above about 0.92. Some of the results follow.
Assay: chemical genetic growth profiling, strain panel (AID 1159580);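 further: tested at 20 µM; growth read once vehicle control cultures reached saturation at 30 °C; 1 = growth at the plate median or of vehicle wells; lower values mean less growth of the strain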
Settings: S. cerevisiae deletion strains, growth OD

Measured: normalized growth

OCCN1C[C@@H](O)[C@@H](O)C(O)C1CO (stereo partly specified)
inactive: locus YAL013W, strain DEP1, active compounds read low 1.02 | locus YAL021C, strain ccr4, active compounds read low 0.993 | locus YAL026C, strain drs2, active compounds read low 1.02 | locus YAL030W, strain snc1, active compounds read low 0.999 | locus YBL061C, strain skt5, active compounds read low 1.01 | locus YBR009C, strain hhf1, active compounds read low 1 | locus YBR021W, strain FUR4, active compounds read low 1.01 | locus YBR023C, strain chs3, active compounds read low 1 | locus YBR171W, strain sec66, active compounds read low 1.01 | locus YBR229C, strain ROT2, active compounds read low 1.02 | locus YBR231C, strain swc5, active compounds read low 1.01 | locus YBR279W, strain paf1, active compounds read low 1.01 | locus YCL011C, strain gbp2, active compounds read low 0.996 | locus YCL016C, strain dcc1, active compounds read low 0.993 | locus YCL029C, strain bik1, active compounds read low 1 | locus YCL069W, strain vba3, active compounds read low 0.991 | locus YCR088W, strain abp1, active compounds read low 0.997 | locus YDL005C, strain med2, active compounds read low 1.01 | locus YDL035C, strain GPR1, active compounds read low 1.01 | locus YDL040C, strain nat1, active compounds read low 1 | locus YDL074C, strain BRE1, active compounds read low 1.03 | locus YDL101C, strain DUN1, active compounds read low 1.01 | locus YDL134C, strain PPH21, active compounds read low 1.02 | locus YDL185W, strain tfp1, active compounds read low 0.994 | locus YDL192W, strain arf1, active compounds read low 1 | locus YDR001C, strain nth1, active compounds read low 1 | locus YDR069C, strain doa4, active compounds read low 1.01 | locus YDR101C, strain arx1, active compounds read low 1.01 | locus YDR137W, strain rgp1, active compounds read low 1.01 | locus YDR150W, strain NUM1, active compounds read low 1.02 | locus YDR159W, strain sac3, active compounds read low 1.01 | locus YDR162C, strain NBP2, active compounds read low 1.01 | locus YDR195W, strain ref2 0.992 | locus YDR297W, strain sur2, active compounds read low 1.01 | locus YDR318W, strain mcm21, active compounds read low 1 | locus YDR334W, strain swr1, active compounds read low 1.01 | locus YDR335W, strain msn5, active compounds read low 0.992 | locus YDR388W, active compounds read low 1 | locus YDR392W, strain spt3, active compounds read low 0.989 | locus YDR502C, strain sam2, active compounds read low 1 | locus YEL003W, strain gim4, active compounds read low 1.01 | locus YEL037C, strain rad23, active compounds read low 1 | locus YEL061C, strain CIN8 (second series), active compounds read low 0.989 | locus YEL061C, strain CIN8, active compounds read low 1.02 | locus YER015W, strain faa2, active compounds read low 1.01 | locus YER016W, strain bim1, active compounds read low 0.983 | locus YER110C, active compounds read low 0.993 | locus YER111C, strain swi4, active compounds read low 1.02 | locus YER155C, strain BEM2 (second series), active compounds read low 1.01 | locus YER155C, strain BEM2, active compounds read low 1.01 | locus YER167W, strain BCK2, active compounds read low 1.02 | locus YFR010W, strain ubp6, active compounds read low 1.01 | locus YGL078C, strain dbp3, active compounds read low 1.01 | locus YGL086W, strain mad1, active compounds read low 1 | locus YGL167C, strain pmr1, active compounds read low 1.01 | locus YGL173C, strain kem1, active compounds read low 1.02 | locus YGL227W, strain vid30, active compounds read low 1.01 | locus YGL240W, strain doc1, active compounds read low 1.01 | locus YGL248W, strain PDE1, active compounds read low 1.01 | locus YGL253W, strain hxk2, active compounds read low 1 | locus YGR078C, strain PAC10, active compounds read low 1.04 | locus YGR135W, strain pre9, active compounds read low 1 | locus YGR229C, strain SMI1, active compounds read low 1.02 | locus YGR252W, strain gcn5, active compounds read low 0.969 | locus YHR013C, strain ard1, active compounds read low 0.988 | locus YHR027C, strain rpn1, active compounds read low 1.01 | locus YHR030C, strain SLT2, active compounds read low 1.02 and 1.01 | locus YHR079C, strain IRE1 (second series), active compounds read low 1.01 | locus YHR079C, strain IRE1, active compounds read low 1 | locus YHR094C, strain hxt1, active compounds read low 1.01 | locus YHR129C, strain ARP1, active compounds read low 1.01 | locus YHR142W, strain chs7, active compounds read low 0.984 | locus YHR200W, strain rpn10, active compounds read low 1 | locus YIL066C, strain RNR3, active compounds read low 1.02 | locus YIL073C, strain SPO22, active compounds read low 1.03 | locus YIL125W, strain kgd1, active compounds read low 1 | locus YIR030C, strain dcg1, active compounds read low 1.01 | locus YJL092W, strain hpr5, active compounds read low 1 | locus YJL095W, strain BCK1 (second series), active compounds read low 1.01 | locus YJL095W, strain BCK1, active compounds read low 1.02 and 1.01 | locus YJL115W, strain asf1, active compounds read low 1.02 | locus YJL129C, strain trk1, active compounds read low 0.997 | locus YJL134W, strain LCB3, active compounds read low 1.01 | locus YJL154C, strain vps35, active compounds read low 0.994 | locus YJL164C, strain tpk1, active compounds read low 0.996 | locus YJL166W, strain qcr8, active compounds read low 1.01 | locus YJL168C, strain set2, active compounds read low 1 | locus YJL187C, strain SWE1 (second series), active compounds read low 1.02 | locus YJR043C, strain POL32, active compounds read low 1 | locus YJR066W, strain TOR1, active compounds read low 0.962 | locus YJR075W, strain HOC1, active compounds read low 1.01

Reference: PubChem BioAssay AID1159580 (chemical genetic matrix, 2015)
